Reference: the supplement of paper PMC3334620
The full ranking holds about 33,000 sequences; the median of “E-score (-0.5 to 0.5)” is about -0.053, and the highest 2% start at about 0.37. Many of the other results were omitted from the sample, so the highest values are more common in it than they were.

Biological target: Hap1 (UniProt P0CE41)
Assay: PBM E-score (8-mer binding enrichment) (E-score (-0.5 to 0.5)); higher = stronger / more preferred TF binding
Conditions: protein concentration: 200 nM; construct: GST-DNA-binding domain
Outline: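 Bound GST-tagged yeast transcription factors, applied at about 100-200 nM to double-stranded universal all-10-mer Agilent arrays, were detected with fluorescent anti-GST. Scans were normalised with masliner. A modified Wilcoxon-Mann-Whitney statistic, the E-score, was assigned to each ungapped eight-base word pooled with its reverse complement by the Universal PBM Analysis Suite.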

Chain of UniProt P0CE41 (P0CE41 whole entry): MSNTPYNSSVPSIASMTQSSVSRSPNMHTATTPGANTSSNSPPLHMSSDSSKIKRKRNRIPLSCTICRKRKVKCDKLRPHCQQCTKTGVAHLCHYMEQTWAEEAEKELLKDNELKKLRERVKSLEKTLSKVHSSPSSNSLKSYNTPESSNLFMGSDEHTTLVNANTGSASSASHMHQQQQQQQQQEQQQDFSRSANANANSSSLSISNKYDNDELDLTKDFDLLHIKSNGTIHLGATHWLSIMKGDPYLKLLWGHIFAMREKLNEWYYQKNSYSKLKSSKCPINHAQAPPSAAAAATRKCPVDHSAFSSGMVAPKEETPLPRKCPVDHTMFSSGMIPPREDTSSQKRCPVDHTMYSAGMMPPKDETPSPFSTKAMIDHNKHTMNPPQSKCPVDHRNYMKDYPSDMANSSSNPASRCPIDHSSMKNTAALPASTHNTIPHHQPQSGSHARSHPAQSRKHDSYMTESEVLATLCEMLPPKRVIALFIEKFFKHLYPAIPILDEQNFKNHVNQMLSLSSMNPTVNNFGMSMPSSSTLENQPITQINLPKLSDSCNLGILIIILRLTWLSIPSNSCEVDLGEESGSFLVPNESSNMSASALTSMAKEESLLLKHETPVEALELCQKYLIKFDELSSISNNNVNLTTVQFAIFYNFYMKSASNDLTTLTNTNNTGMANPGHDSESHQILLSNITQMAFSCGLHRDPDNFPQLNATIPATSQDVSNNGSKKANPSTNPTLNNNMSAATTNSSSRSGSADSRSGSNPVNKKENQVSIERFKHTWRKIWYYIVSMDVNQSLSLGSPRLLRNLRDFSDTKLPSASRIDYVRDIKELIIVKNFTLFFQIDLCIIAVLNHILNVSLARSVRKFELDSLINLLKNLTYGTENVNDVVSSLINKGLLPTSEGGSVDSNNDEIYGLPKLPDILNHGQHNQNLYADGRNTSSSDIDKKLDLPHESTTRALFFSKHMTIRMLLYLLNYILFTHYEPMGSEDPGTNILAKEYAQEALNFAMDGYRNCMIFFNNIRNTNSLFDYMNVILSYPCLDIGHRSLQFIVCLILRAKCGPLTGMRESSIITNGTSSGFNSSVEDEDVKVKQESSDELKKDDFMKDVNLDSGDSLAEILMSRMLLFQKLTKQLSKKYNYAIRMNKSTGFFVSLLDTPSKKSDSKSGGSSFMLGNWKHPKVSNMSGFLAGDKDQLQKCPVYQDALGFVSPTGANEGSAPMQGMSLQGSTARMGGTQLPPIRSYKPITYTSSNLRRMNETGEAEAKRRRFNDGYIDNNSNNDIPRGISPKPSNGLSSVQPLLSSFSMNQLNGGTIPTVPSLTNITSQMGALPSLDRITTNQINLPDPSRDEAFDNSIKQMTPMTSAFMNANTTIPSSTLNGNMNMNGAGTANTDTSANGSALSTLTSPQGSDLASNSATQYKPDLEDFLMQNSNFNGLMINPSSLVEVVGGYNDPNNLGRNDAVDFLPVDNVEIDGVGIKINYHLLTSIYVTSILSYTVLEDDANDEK

Sequence | PBM E-score
CGGCCGAG | 0.449
AACGCCGA | 0.447
CTCCAATC | -0.121
GGGGTTAC | 0.218
ATTCGCCG | 0.295
CATTCAGA | -0.141
GGATCCAC | 0.059
ATATCCAG | 0.0668
AAGTGGCG | -0.0765
TCCGGGAA | 0.376
CGAGTTAC | -0.0647
CTATCGAA | -0.177
GGCCATAC | 0.17
ACGGCCGA | 0.419
GCCCGGAA | 0.402
AATCCGAG | 0.338
CGGTTTAA | 0.168
ATCGGAAA | 0.426
CCGAGCGA | 0.36
CTCTCGGA | 0.4
ATCTCCCC | 0.0474
CCCCCCCC | -0.27
GGGCCCGA | 0.317
ATCCGGCG | 0.355
CGTCCGTA | 0.309
CGGTTATA | 0.371

Sequence | PBM E-score
GCGAGCAC | -0.187
ATTTAATC | 0.153
CGGCGTTC | 0.235
ACGCCCGG | 0.377
GCGATAAC | 0.322
ACATTGGA | -0.0771
CCGGAGCG | 0.359
CCGCGGAC | 0.383
TGGATACA | -0.288
ATCTAAAA | -0.105
CAAGTCCC | -0.181
CAGGTATC | 0.0262
CATTCCGA | 0.294
GACCCAAA | -0.00261
CGGAGATA | 0.495
ACGCTCGG | 0.375
AGCTCGGA | 0.325
TTCGGAAA | 0.389
GCCGGTCA | 0.177
CTCCGAGC | 0.386
CGGAAATA | 0.487
CTTTAACC | -0.0789
CGGAGGTC | 0.261
TACCGAGA | 0.209
CCGGCAAA | 0.387
AACACCTG | -0.0827

Sequence | PBM E-score
CGAGGCAC | 0.0885
GCCCTCGC | -0.0401
CCGCTCAA | 0.0207
TCTCCACA | -0.243
CCTTTGGA | -0.215
ATACCTTA | -0.0965
TACGCCGA | 0.301
CCCTCGGA | 0.373
CAGATTAG | -0.167
ACAATGAA | -0.165
CGCGCTTA | 0.209
CAGGACGC | -0.246
CCGATGTC | 0.295
CCACTGGG | -0.145
AACGCCGG | 0.397
CATCCCGG | 0.312
ACAAGGGC | -0.112
AAGGCCGG | 0.408
CCCCTTAC | -0.132
TATCTCAA | -0.0851
CAGCTCCG | 0.299
GTGTGTGA | -0.201
CGCCGAAA | 0.359
ACGGATGA | 0.228
TGTCCTAA | -0.338
CGTGTTTA | 0.038

Sequence | PBM E-score
AGTCCGAG | 0.428
GTGTCCCA | 0.0086
GATCCGTA | 0.225
CGGACCCA | 0.346
TGAGCCAA | -0.233
AATCCGGC | 0.37
CTCTCGGC | 0.318
AAGGACAG | -0.182
CATATCGA | 0.0363
CCGCACCC | 0.209
CCGGAATA | 0.357
CTCCCCGC | 0.204
AAGGAAGT | 0.113
TGGAAACA | -0.0875
CAAGGGGA | -0.0784
GAGGGAGC | -0.175
AACGCGGG | 0.267
AATCCCGG | 0.397
CGGTCCGC | 0.317
ATTTTCCC | 0.123
CTCTACAG | -0.311
CCGATCGG | 0.402
TATCGGCA | 0.425
ACAATCAT | -0.0714
ATCACCGA | 0.417
AGGCGCAC | -0.0853

Sequence | PBM E-score
TCGGTAAA | 0.249
CCCGCAAC | 0.277
CGCGATAG | 0.2
TCCCCGCA | 0.303
CGTACCTC | -0.0658
GCCCACTA | -0.137
ATACTCCA | -0.15
CTCGGACA | 0.415
CAGGAAAA | -0.0124
CGGAGTAA | 0.37
GACGCACC | -0.118
CCCAATTC | -0.135
ACGCCCCG | 0.193
ACCCCCGC | 0.217
GCCCGGGC | 0.434
AAGCCTCA | -0.136
ACCCGTAC | 0.0493
CCCGGCCG | 0.405
CTTCGGAA | 0.403
CGTCCAAA | 0.0813
AACCGGAC | 0.369
AGGGGATA | -0.167
ATGGTGTG | -0.303
CTGAGTCC | -0.0126
CCAGCGTC | 0.0197
CGCTACTA | 0.163

Sequence | PBM E-score
CTACCAGC | -0.319
CATGCCGG | 0.298
AGTCAGAT | -0.212
GTTCGATA | 0.0968
ATTTACCA | 0.0182
ACGGCCGT | 0.373
ATCCGGGG | 0.399
AGAGCAGA | -0.17
AAAGCCGT | 0.322
CACCGGAC | 0.417
ACCTCGGG | 0.26
ACCAGTGA | -0.18
ATAGCCTA | -0.189
CCGGACTC | 0.361
TCCCGAGA | 0.261
ATCCGATC | 0.326
AGGGCTTA | -0.203
CGCCGTAA | 0.283
CGAGGCCA | 0.022
GACCGGGA | 0.329
CTATCGGC | 0.385
AGGGATGA | -0.133
AGGAAAGA | -0.275
ATGGAGTC | -0.104
ACGGCGGA | 0.273
ACCACAGC | -0.127

Sequence | PBM E-score
CCGCCTTA | -0.0179
ATCGGATG | 0.346
GCATAGGA | -0.136
GACCAACA | 0.0331
CCCTCGGC | 0.268
AGCGTAGA | -0.0389
ATGCCTTG | -0.2
AACGGTAG | -0.00937
CTCGTAGC | -0.117
ACCGGTAT | 0.424
ATAACTCC | 0.4
ATGGCTCA | -0.343
ACCCCGAA | 0.377
AGGGTGAT | -0.15
AGCCCGCC | 0.184
CGACACGA | 0.0811
ATACCCGG | 0.38
ATGGTTTG | 0.0601
GCGACGGA | 0.258
CGTGCGAC | -0.0831
ACCCCCGT | 0.126
